PubChem BioAssay AID886 (National Center for Advancing Translational Sciences (NCATS), 2007)
Several values for one entry are separate records, joined by “and”; a condition that tells them apart may be missing. Equal values may be shown once. About 2,500 (3.4%) of roughly 73,000 compounds were called active. Inconclusive results (about 7%) are left out. Calls follow the shape of the dose curve; as a rule, active = well fitted inhibition curve with a large enough effect; inconclusive = small, poorly fitted or top-dose-only effect; inactive = no such curve, though single readings can be large or run the other way. The sample as a whole holds a higher share of actives than the screen did.

What follows are compounds tested against 3-hydroxyacyl-CoA dehydrogenase type-2 (Homo sapiens) (UniProt Q99714) (assay: qHTS Assay for Inhibitors of HADH2 (Hydroxyacyl-Coenzyme A Dehydrogenase, Type II)). Conditions: recombinant HADH2, NADH fluorescence, beta-hydroxybutyryl-CoA; series mostly up to 57.1 µM.
How it was run: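 His-tagged recombinant enzyme from E. coli, 20 nM, preincubated 15 min RT with compound; reaction started with 1 mM NAD+ and 90 uM beta-hydroxybutyryl-CoA in 100 mM Tris-HCl pH 9.0. NADH fluorescence (ex 360/em 450) read over 4 min; last-minus-first difference.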
% is scaled to controls: 0 for no effect and ±100 for the full control effect; potency is read from the fitted curve at half-maximal effect.
Also: nearly all actives have a fitted effect of over 60% in size.

3-hydroxyacyl-CoA dehydrogenase type-2 (Homo sapiens), sequence (Q99714 whole entry, looked up): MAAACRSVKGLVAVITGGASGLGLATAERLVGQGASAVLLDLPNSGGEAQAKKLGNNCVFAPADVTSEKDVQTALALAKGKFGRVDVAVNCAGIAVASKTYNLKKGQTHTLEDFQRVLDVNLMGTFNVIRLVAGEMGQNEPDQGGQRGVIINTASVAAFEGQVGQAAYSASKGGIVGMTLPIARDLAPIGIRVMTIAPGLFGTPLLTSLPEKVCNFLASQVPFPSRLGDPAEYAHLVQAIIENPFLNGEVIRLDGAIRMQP
3-hydroxyacyl-CoA dehydrogenase type-2 (Homo sapiens), sequence (Q99714 whole entry, looked up): as above

Potency, inactive:
CC(=O)N1CCC2(CCCN(Cc3ccccc3)C2)CC1
COC(=O)[C@@]1(C)C=C[C@@H](Cc2ccccc2)N1C(C)=O
COC(=O)[C@H]1C[C@@H]1[C@H](NC(=O)Oc1ccc(F)cc1)c1ccccc1
COC(=O)[C@@]1(Cc2ccc(OC)cc2)[C@H]2c3cc(C(=O)N4CCCC4)n(Cc4ccc(OC(F)(F)F)cc4)c3C[C@H]2CN1C(=O)c1ccccc1
CC(C)NC(=O)N1CC[C@@]2(CCCN(C(=O)c3cccn3C)C2)C1
COc1cccc(-c2nc(Nc3ccncc3)c3ccccc3n2)c1
CCNCCCNCCCNCCCNCC
Nc1ccccc1N
C=CCOC(=O)COCCC(C)C
COc1ccc(CNc2ncnc3ccc(-c4cccnc4)cc23)c(OC)c1
Cc1ccc(Br)cc1
CCN(CC)CCCCn1c(-c2ccccc2)nc2c(N3CCOCC3)nc(C)nc21
COc1ccc2nccc(C(=O)O)c2c1
CN(C)CCCCNC(=O)c1ccc(Cc2nc3ccccc3[nH]2)cc1
Cc1ccc(OCCCC(=O)N2CCOCC2)c(C)c1
CCC[C@@H]1C[C@@]1(CCC)[C@@H](NC(=O)c1ccccc1)c1ccc(C(=O)OC)cc1
CCc1ccc(NC(=O)CSc2nc3ccccc3c(=O)n2CCN2CCOCC2)cc1
Cc1nc2nc(SCC(=O)NCc3ccco3)nn2c(C)c1Cc1ccccc1
O=C(CN1CCOCC1)Nc1cc(Cl)ccc1Cl
COc1ccc(-c2nc3cnc(OC)nc3n(Cc3ccc(F)cc3)c2=O)cc1
C[N+](C)(C)CCCCCNCC12CC3CC(CC(C3)C1)C2
CCN(Cc1ccncc1)C(=O)[C@@H](CO)c1ccccc1
C[C@H](CCC(=O)NCC(=O)O)[C@H]1CC[C@H]2[C@H]3[C@@H](C[C@@H](O)[C@]12C)[C@]1(C)CC[C@H](O)C[C@@H]1C[C@@H]3O
COc1ccc(-c2[nH]nc3c2C(c2ccncc2)C(C#N)=C(N)O3)cc1 (stereo not drawn)
Cc1nc2cnc(N3CCN(C)CC3)nc2n(CCC#N)c1=O
Nc1cc(=O)nc(SCc2ccccc2)n1Cc1ccco1
COc1ccc(N2CCN(C(c3cc4ccc(C)cc4[nH]c3=O)c3nnnn3C3CCCC3)CC2)cc1 (stereo not drawn)
CC(=O)c1c(N2CCOCC2)nc(=S)n(-c2cc(C)ccc2C)c1C
CCCc1[nH]nc2c1C(c1ccc(OC)c(Cn3nc(C)c(Br)c3C)c1)C(C#N)=C(N)O2 (stereo not drawn)
C=CC(=O)OCCOCCOCCOCCOC(=O)C=C
O=C(Nc1nc(-c2ccc3c(c2)OCO3)cs1)c1ccncc1
CCn1c(CNC(=O)c2ccc(OC)c(OC)c2)nnc1SCC(=O)Nc1ccccc1
Cc1c2c(nc3ccccc13)-c1cccc(=O)n1C2
CS(=O)(=O)N1CCC2(CC1)CN(Cc1ccccc1)C2
CS(=O)(=O)Nc1cccc(-c2cncnc2Nc2ccccc2)c1
N#Cc1cccc(-c2nc3cnc(N4CCNCC4)nc3n(C3CC3)c2=O)c1
CCOC(=O)NCc1ccc2c(c1)OCO2
O=C(Nc1cccc(F)c1)N1CC2(CCN(C(=O)c3csnn3)CC2)C1
CCCC[C@@H]1C[C@H]1C(NC(=O)c1ccco1)c1ccc(C(=O)OC)cc1 (stereo partly drawn)
Cc1cccn2c(=O)c3cc(C(=O)NCc4ccccn4)n(C)c3nc12
c1ccc2c(Nc3ccncc3)nc(-c3ccoc3)nc2c1
CCC[C@H]1C(=O)N2C(N(C)C)=Nc3ccc(C)cc3N2C1=O
COc1ncc2nc(-c3ccc(Cl)cc3)c(=O)n(-c3ccccc3)c2n1
CCCCCCCCCCCC(=O)O
CC(=NCc1ccco1)C1=C(O)c2ccccc2C1=O
O=c1oc2cc(O)ccc2cc1-c1ccc(F)cc1
N#Cc1cc2[nH]c(=O)c(=O)[nH]c2cc1[N+](=O)[O-]
CCS(=O)(=O)N(C)[C@@H]1c2cc(C#N)ccc2OC(C)(C)[C@H]1O
C#CCCCCCCCCCCCCCCCC(=O)O
CCCOc1ccc(C2c3c(oc4cc(C)c(C)cc4c3=O)C(=O)N2CCCN2CCOCC2)cc1 (stereo not drawn)
COc1ccc2c(=O)cc(-c3ccccc3)oc2c1O
COc1ccccc1CNc1nc(-c2c(C)noc2C)nc2ccccc12
CCCC(Cl)CCCC(Cl)CCC(Cl)CCC(Cl)CCC(Cl)CCCC(Cl)CCC (stereo not drawn)
COc1ccc(-c2oc3cc(OC)ccc3c2C(=O)c2ccc(C#N)cc2)cc1
c1ccc(Nc2nc(-c3ccncc3)cs2)nc1
Cc1ccc(OCC(=O)Nc2ccc(-c3nnc(-c4ccco4)o3)cc2)cc1
CC(C)NC(=O)N1CCC2(CC1)CCN(C(=O)c1cccn1C)CC2
c1ccc(CSc2nnc(-c3ccco3)n2Cc2ccccc2)cc1
Cc1ccc(OCC(=O)Nc2ccc(-c3nc4ncccc4o3)cc2)cc1
O=S(=O)(O)CCN1CCOCC1
N#CC1=C(N)Oc2cc(O)ccc2C1C1CCCCC1 (stereo not drawn)
O=c1[nH]nc(Cc2ccccn2)c2ccccc12
COc1ccc(CNC(=O)c2cc3c(=O)n4ccccc4nc3n(CC3CCCO3)c2=N)cc1 (stereo not drawn)
CC(C)CC1(C(=O)NCc2ccccn2)C=CCN1C(=O)c1ccccc1 (stereo not drawn)
CCC(=O)Nc1sc(C(=O)N2CCCCC2)c(C)c1C#N
Cn1c(C(=O)NCCc2ccsc2)cc2c(=O)n(C)c3ccccc3c21
C1CCC2OC2C1 (stereo not drawn)
O=C(NCc1ccccn1)c1cc2ccccc2oc1=O
O=C(NCCc1ccc(Cl)cc1)C1CC(=O)N(C2CCCCC2)C1 (stereo not drawn)
FC(F)(F)c1cc(-c2ccco2)nc(N2CCOCC2)n1
CCOC(=O)c1cc2n(c1C)-c1ccccc1C2=O
CCCN(C/C=C\I)[C@@H]1CCc2cccc(O)c2C1
CS(=O)(=O)N1CCC2(CC1)CN(Cc1cc(C(F)(F)F)cc(C(F)(F)F)c1)C2
CN1CCN2c3ccccc3Cc3ccccc3[C@@H]2C1

Potency, active:
CC(=O)Nc1ccc(-c2cn3cccnc3n2)cc1 15.8 µM
CCOc1ccc2[nH]c(=O)c(C(c3nnnn3CCOC)N3CCOCC3)cc2c1 (stereo not drawn) 25.1 µM
c1ccc2c(Nc3ccncc3)nc(-c3ccc4c(c3)OCO4)nc2c1 25.1 µM
Cc1ccc(-n2c(N)c(C(=O)N3CCOCC3)sc2=S)c(C)c1 3.16 µM
Cc1cc(C)c2c(n1)nn1c(N3CCOCC3)cc(C)nc21 25.1 µM
c1cncc(CNc2ccnc(-c3ccc4c(c3)OCO4)n2)c1 25.1 µM
O=C(NCc1ccccn1)c1ccc2nc(-c3ccco3)c(-c3ccco3)nc2c1 5.01 µM
CCOC(=O)c1sc(=S)n2c1[nH]c(=O)c1ccc(C(=O)OC)cc12 1 µM
CC[C@@H]1Cc2cc(O)ccc2C2=C1c1ccc(O)cc1C[C@H]2CC 25.1 µM
CCCCc1cc(=O)oc2cc(C)cc(OCc3nn[nH]n3)c12 25.1 µM
CCCn1c(=NC(C)=O)c(C(=O)OCC)cc2c(=O)n3ccccc3nc21 31.6 µM
CCOC(=O)c1cc(-c2nnc(-c3cc(OC)c(OC)c(OC)c3)o2)c(C)nc1C 5.01 µM
N#C/C(=C\c1ccc(O)c(O)c1)C(N)=O 31.6 µM
c1ccc(CSc2nnc(-c3ccco3)c(-c3ccco3)n2)cc1 5.01 µM
CN(C)CCCNC(=O)c1ccc2[nH]c3ccccc3c2c1 25.1 µM
Cc1nc2c(c(=O)n1Cc1ccco1)c1nc3ccccc3nc1n2Cc1ccccc1 25.1 µM
Oc1ccc(O)c2c(O)cccc12 1.26 µM
Oc1cc2c(cc1O)CN(C(=S)NCCc1ccc(Cl)cc1)CCC2 1.58 µM and 631 nM
O=C(Oc1cccnc1)c1cc2ccccc2oc1=O 20 µM
CCCN1C2=C(C(=O)CCC2)C(c2ccc(O)c(Br)c2)C2=C1CCCC2=O 15.8 µM

Activity change, negative = inhibition, inactive:
Cc1ccc2nc(CC(=O)c3ccc4ccccc4c3)c(=O)[nH]c2c1 11.5% [at 11.4 µM]
CCCC[C@H]1C(=O)N(c2ccccc2)N(c2ccc(O)cc2)C1=O -44.1% [at 25.6 µM]
O=C(O)[C@@H]1[C@@H](C(=O)O)[C@]23C[C@@]2(C(=O)O)[C@]2(C(=O)O)CCC3=C3CCCC312 14.2% [at 11.4 µM]
C/C(CCN1CCCCc2nc(C)c(C)cc21)=N\O[C@@H](C)c1cn([C@@H]2COC[C@@H]2O)nn1 -2.51% [at 11.4 µM]
